According to PubChem BioAssay (NCI):
Compounds without any hit were thinned out: in the full panel of roughly 83,000, 20% have a hit.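 Each cell line was grown in a 96-well plate and treated with one concentration of compound for 48 hours. Values below 10 were considered active.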 Active and inactive are the calls of the source.

Columns and labels:
Experiment in all cases: NCI-60 one-dose screen, 48 h (100 = growth as untreated, 0 = no growth, -100 = all killed)
Details in all cases: 10 µM unless noted
NCI-H23 lung = system: NCI-H23 lung
NCI-H226 lung = system: NCI-H226 lung
NCI-H322M lung = system: NCI-H322M lung
HOP-62 NSCLC = system: HOP-62 NSCLC
NCI-H460 lung = system: NCI-H460 lung
HOP-92 NSCLC = system: HOP-92 NSCLC
NCI-H522 lung = system: NCI-H522 lung
A549/ATCC NSCLC = system: A549/ATCC NSCLC
786-0 renal = system: 786-0 renal
COLO 205 colon = system: COLO 205 colon
DU-145 prostate = system: DU-145 prostate
K-562 leukemia = system: K-562 leukemia
MALME-3M melanoma = system: MALME-3M melanoma
MDA-MB-231 breast = system: MDA-MB-231 breast
RXF 393 renal = system: RXF 393 renal
SF-268 CNS = system: SF-268 CNS
SF-295 CNS = system: SF-295 CNS
SF-539 CNS = system: SF-539 CNS
UACC-257 melanoma = system: UACC-257 melanoma
M14 melanoma = system: M14 melanoma

Measured: growth

COc1ccc(-c2cc(C(=O)N=Nc3c(O)[nH]c4ccc(Br)cc34)no2)cc1
inactive: NCI-H23 lung 87% | NCI-H226 lung 86.3% | NCI-H322M lung 99% | HOP-62 NSCLC 90.5% | NCI-H460 lung 101% | HOP-92 NSCLC 96.7% | NCI-H522 lung 83.2% | A549/ATCC NSCLC 103% | 786-0 renal 105% | COLO 205 colon 114% | DU-145 prostate 105% | K-562 leukemia 96.5% | MALME-3M melanoma 92.4% | MDA-MB-231 breast 92.8% | RXF 393 renal 107% | SF-268 CNS 99.4% | SF-295 CNS 103% | SF-539 CNS 95.9% | UACC-257 melanoma 112% | M14 melanoma 98.9%

COc1ccc(/C=N/C2=C(C#N)C(c3ccc(N(C)C)cc3)c3ccc4ccccc4c3O2)cc1 (stereo not given)
inactive: NCI-H23 lung 79.2% | NCI-H226 lung 44.6% | NCI-H322M lung 89.1% | HOP-62 NSCLC 57.4% | NCI-H460 lung 40.7% | HOP-92 NSCLC 65.4% | NCI-H522 lung 26.1% | A549/ATCC NSCLC 64.9% | 786-0 renal 83.1% | COLO 205 colon 101% | DU-145 prostate 81.5% | K-562 leukemia 14.7% | MALME-3M melanoma 72% | MDA-MB-231 breast 52.5% | RXF 393 renal 67.2% | SF-268 CNS 63.1% | SF-295 CNS 39.1% | SF-539 CNS 51.8% | UACC-257 melanoma 79.3% | M14 melanoma 44%

C=C1C(=O)O[C@H]2[C@H]1CC/C(COC(=O)c1cc3cc(OC)ccc3[nH]1)=C\CC[C@@]1(C)O[C@@H]21
inactive: SF-295 CNS 47.5%
active: NCI-H23 lung -72.6% | NCI-H226 lung -68.3% | NCI-H322M lung -50.8% | HOP-62 NSCLC -68.9% | NCI-H460 lung -37% | HOP-92 NSCLC -62.7% | NCI-H522 lung -91.4% | A549/ATCC NSCLC -73.9% | 786-0 renal -87.6% | COLO 205 colon -71.3% | DU-145 prostate -94.4% | K-562 leukemia 0.302% | MALME-3M melanoma -85.3% | MDA-MB-231 breast -71.6% | RXF 393 renal -95.1% | SF-268 CNS -82.8% | SF-539 CNS -93.4% | UACC-257 melanoma -89.6% | M14 melanoma -52.9%

O=Nc1c(O)c(Cl)cc2ccccc12
inactive: NCI-H23 lung 92.3% | NCI-H226 lung 78.9% | NCI-H322M lung 102% | HOP-62 NSCLC 75.1% | NCI-H460 lung 90.3% | HOP-92 NSCLC 112% | NCI-H522 lung 50.1% | A549/ATCC NSCLC 93% | 786-0 renal 105% | COLO 205 colon 70.9% | DU-145 prostate 101% | K-562 leukemia 54.3% | MALME-3M melanoma 90.8% | MDA-MB-231 breast 74.3% | RXF 393 renal 67.4% | SF-268 CNS 82.5% | SF-295 CNS 111% | SF-539 CNS 89.2% | UACC-257 melanoma 75.8% | M14 melanoma 85.7%

CCOc1cc2ncc(C#N)c(Nc3ccc(OCc4cccc(F)c4)c(Cl)c3)c2cc1NC(=O)CCCCC1CCSS1 (stereo not given)
inactive: NCI-H23 lung 101% | NCI-H226 lung 88.9% | NCI-H322M lung 90.8% | HOP-62 NSCLC 94.4% | NCI-H460 lung 98% | HOP-92 NSCLC 78.9% | NCI-H522 lung 66.4% | A549/ATCC NSCLC 73.6% | 786-0 renal 89.1% | COLO 205 colon 103% | DU-145 prostate 97.4% | K-562 leukemia 80.3% | MALME-3M melanoma 125% | MDA-MB-231 breast 96.2% | RXF 393 renal 97.9% | SF-268 CNS 95.7% | SF-295 CNS 106% | SF-539 CNS 108% | UACC-257 melanoma 81% | M14 melanoma 93.1%

COc1ccc(S(=O)(=O)N2CCCCC2)cc1NC(=O)c1[nH]c(C)c2c1CCCCC2=O
active: NCI-H522 lung 7.18% | RXF 393 renal 3.54%
inactive: NCI-H23 lung 26% | NCI-H226 lung 46.2% | NCI-H322M lung 31.8% | HOP-62 NSCLC 26% | NCI-H460 lung 34.8% | HOP-92 NSCLC 26.9% | A549/ATCC NSCLC 28.2% | 786-0 renal 32.3% | COLO 205 colon 22.9% | DU-145 prostate 61.5% | K-562 leukemia 22% | MALME-3M melanoma 45.2% | MDA-MB-231 breast 29.1% | SF-268 CNS 48.1% | SF-295 CNS 23.9% | SF-539 CNS 24.9% | UACC-257 melanoma 32% | M14 melanoma 36%

O=C(CN(C(=O)Cn1c(=O)n2nnnc2c2ccccc21)c1ccccc1C(F)(F)F)Nc1ccc(C(F)(F)F)cc1
inactive: NCI-H23 lung 103% | NCI-H226 lung 104% | NCI-H322M lung 107% | HOP-62 NSCLC 107% | NCI-H460 lung 105% | HOP-92 NSCLC 92.8% | NCI-H522 lung 98% | A549/ATCC NSCLC 104% | 786-0 renal 103% | COLO 205 colon 112% | DU-145 prostate 110% | K-562 leukemia 101% | MALME-3M melanoma 103% | MDA-MB-231 breast 104% | RXF 393 renal 116% | SF-268 CNS 103% | SF-295 CNS 104% | SF-539 CNS 101% | UACC-257 melanoma 115% | M14 melanoma 102%
